Source: PubChem
Most compounds without a hit are left out; they make up all but 12% or so of the library.
Lassa entry inh – blocks Lassa virus binding to or entry into cells; hit rate 1.2% among 300,000; Lassa virus pseudotype entry inhibition, cell reporter; Potency, µM (titrated, usually from 37.9 µM), usual class: inhibitors; calls by dose curve; tested in HEK293 cells; note: nearly all actives have a fitted effect of over 50% in size
CHX counter – counter-screen for Shiga toxin inhibitors: cycloheximide protein synthesis inhibition | hit rate 12% among 300,000 | max response, % | cell reporter, cycloheximide protein synthesis inhibition counterscreen | AID 2314; in the data active = max response mostly above about 13%, no sharp cut-off; inactive = mostly below about 14%; note: read at 38.3 µM for the half of the compounds with a filed dose
Shiga inhibitor – Shiga toxin inhibition; Vero cells, Shiga toxin protein synthesis inhibition reporter; AID 2315; inhibition, % at 38.7 µM; hit rate 9.2% among 290,000; in the data active = inhibition mostly above about 28%, no sharp cut-off; inactive = mostly below about 43%
Marburg entry inh – inhibitors of Marburg virus binding or cell entry; Marburg virus pseudotyped entry inhibition, cell reporter; hit rate 1.8% among 300,000; Potency, µM (top dose mostly 37.8 µM), hits mostly inhibitors; AID 540276; calls by dose curve; tested in HEK293 cells
Large screens that a line does not name were inactive.

CC(=O)c1ccccc1NC(=O)COC(=O)c1ccc2c(c1)nc(C)n2-c1ccccc1	none
Cc1cc(C)cc(NC(=O)C(=O)NCC(c2cccnc2)N2CCOCC2)c1 (centres undefined)	none (no result: CHX counter, Shiga inhibitor, Marburg entry inh)
COc1ccc(N2CCCC2)c(NC(=O)c2ccc(Br)o2)c1	none
Cc1cc(/C=N/NC(N)=S)c(C)n1-c1ccc(Cl)cc1	Lassa entry inh inconclusive, Marburg entry inh inconclusive
CN(CCc1ccccn1)C(=O)Nc1ccc(Cl)cc1	CHX counter 32
CCOCCCn1c(=N)c(C(=O)NCc2cccnc2)cc2c(=O)n3cc(C)ccc3nc21	none (no result: CHX counter, Shiga inhibitor)
COc1ccccc1N=CC=C1OC(C)(C)C(C)(C)O1	Lassa entry inh inconclusive, CHX counter 10, Marburg entry inh inconclusive
Cc1cc(=O)n2nc(N3CCCC(C(=O)Nc4ccc(C)c(C)c4)C3)sc2n1 (centres undefined)	none (no result: Lassa entry inh, Marburg entry inh)
COc1ccc(-c2cc(C(=O)Nc3c(C(=O)c4ccc(C)c(F)c4)oc4ccccc34)no2)cc1	Marburg entry inh inconclusive (no result: CHX counter, Shiga inhibitor)
CCOc1ccc(CCNC(=O)CSc2nnnn2-c2ccccc2Cl)cc1OCC	none (no result: CHX counter, Shiga inhibitor)
Nn1c(SCC(=O)Nc2ccccc2Oc2ccccc2)nnc1C1CC1	none (no result: CHX counter, Shiga inhibitor)
O=C(NC(=S)Nc1cccc2c(O)cccc12)c1ccco1	CHX counter 26, Shiga inhibitor 109, Marburg entry inh inconclusive
c1ccc(C(c2ccccc2)c2ccn[nH]2)cc1	CHX counter 19.0, Shiga inhibitor 60.9 (no result: Lassa entry inh, Marburg entry inh)
c1ccc2c(-n3cccn3)cccc2c1	CHX counter 36, Shiga inhibitor 83
COc1ccc(CCNC(=O)Cn2nc(-c3ccc(Cl)cc3)ccc2=O)cc1OC	none (no result: CHX counter, Shiga inhibitor, Marburg entry inh)
COc1ccc(NC(=O)c2ccc3nccnc3c2)cc1	CHX counter 37, Shiga inhibitor 88
COc1ccc(/C(O)=C2/C(=O)C(=O)N(Cc3cccnc3)C2c2ccco2)cc1OC (centres undefined)	none
COc1ccc(NC(=O)CCCc2ccccc2)c(OC)c1	CHX counter 19.0 (no result: Lassa entry inh, Shiga inhibitor, Marburg entry inh)
CCOc1ccc(NC(=O)N2CCC(c3ccc(C)cc3)C2)cc1 (centres undefined)	CHX counter 18, Marburg entry inh inconclusive
CCOC(=O)N1CCN(C(=O)c2ccc(C#CC3(O)CCCCC3)cc2)CC1	CHX counter 31.3, Shiga inhibitor 40.7
Cc1ccc(C2CCN(C(=S)NC3CCCCC3)C2)cc1 (centres undefined)	Lassa entry inh inconclusive, CHX counter 20, Shiga inhibitor 70, Marburg entry inh inconclusive
O=C(NCc1ccc2c(c1)OCO2)c1nc(S(=O)(=O)Cc2ccccc2)ncc1Cl	Lassa entry inh inconclusive, CHX counter 27.1, Marburg entry inh inconclusive
COc1ccc(NC(=O)c2ccc(CN(c3cc(Cl)ccc3C)S(=O)(=O)c3ccccc3)cc2)cc1OC	Marburg entry inh 4.1µM
Cc1ccc(OCc2cc(C(=O)N3CC4C[C@@H]5CC3C[C@H](C4)C5)no2)cc1C	CHX counter 34.6, Shiga inhibitor 134.6
Cc1ccc2oc(=O)c3cnn(CC(=O)N4CCN(c5cc(Cl)ccc5C)CC4)c3c2c1	none (no result: CHX counter, Shiga inhibitor)
CCOc1ccc(CCN2C(=O)c3ccc(C(=O)O)cc3C2=O)cc1OCC	none (no result: Lassa entry inh, Marburg entry inh)
C=CCN=C1NN=C(c2cc(C)n(CC=C)c2C)CS1	Lassa entry inh inconclusive, CHX counter 28, Marburg entry inh inconclusive
CCCn1nc(C(=O)NNC(=O)Cc2ccc(S(=O)(=O)N3CCOCC3)s2)c2ccccc2c1=O	none (no result: CHX counter, Shiga inhibitor)
O=S(=O)(NCCc1ccccc1)c1ccc(Br)s1	Marburg entry inh inconclusive
CN(C)C(=O)c1cc(C(=O)c2ccc(C(F)(F)F)cc2F)c[nH]1	CHX counter 42, Shiga inhibitor 92, Marburg entry inh inconclusive
COC(=O)c1sccc1S(=O)(=O)N1CCN(c2ccccc2OC)CC1	none (no result: CHX counter, Shiga inhibitor, Marburg entry inh)
C#C[C@H](N)CCC(=O)O	none (no result: Lassa entry inh, CHX counter, Shiga inhibitor)
CCCn1c(CCc2ccccc2)n[nH]c1=S	none
COc1ccc(-c2nc(-n3c(C)c(C(C)=O)c(C(C)=O)c3C)sc2C)cc1OC	none
COc1ccccc1CCN1CCCC(CN(C)CC(C)(C)CO)C1 (centres undefined)	Lassa entry inh inconclusive, Marburg entry inh 13µM (no result: Shiga inhibitor)
Cc1ccc2c(CN(C)Cc3cccc(F)c3)cc(=O)oc2c1C	CHX counter 22.5 (no result: Lassa entry inh, Marburg entry inh)
Cc1cc2c(cc1C)CSC(c1ccc3ccccc3c1O)SC2	Lassa entry inh inconclusive, Marburg entry inh 3.7µM
Cc1ccc2nc(Nc3nc(-c4ccccc4)cc(=O)[nH]3)nc(C)c2c1	Marburg entry inh inconclusive
COc1ccc2sc(NC(=O)c3ccco3)nc2c1	Lassa entry inh inconclusive, CHX counter 23, Marburg entry inh inconclusive
Cc1ccc(N2C(=O)CSC2c2ccccn2)cc1Cl (centres undefined)	CHX counter 24.6
C/C(N)=C(/C#N)C(=O)COC(=O)c1cc(-c2ccc(Br)cc2)nc2ccccc12	Lassa entry inh inconclusive, CHX counter 13, Marburg entry inh inconclusive
COCCCNCCCCOc1ccc(Br)cc1C	Lassa entry inh inconclusive, Marburg entry inh 13µM
CCOCCCNC(=O)C(NC(=O)c1ccccc1O)c1ccc(Cl)cc1 (centres undefined)	Marburg entry inh inconclusive
Cc1nc(Cl)sc1C(=O)Nc1ccc(C(F)(F)F)cc1	CHX counter 20 (no result: Lassa entry inh, Shiga inhibitor, Marburg entry inh)
